# Values joined by “and” are separate entries in the source; they are usually repeats but may differ in a detail not shown here. Identical values can stand only once. The panel holds about 83,000 compounds, 20% with a hit somewhere; the sample as a whole holds those more often.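 Percent growth is the endpoint: 0 to 100 indicates growth inhibition (40 means 60% inhibition), 0 means no net growth, and negative values indicate cell death.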 Active and inactive are the calls of the source. How the source made its calls: active means growth percent below 10; inactive means the rest.
# Test system: MDA-MB-468 breast
# Test: NCI-60 one-dose screen, 48 h (100 = growth as untreated, 0 = no growth, -100 = all killed)
# Conditions: 10 µM unless noted
row,Structure (SMILES),growth
1,CC1(C)CC[C@]2(c3nnc(-c4ccncc4)o3)CC[C@H]3C(=CC[C@H]4[C@@]3(C)CC[C@H]3C(C)(C)C(=O)CC[C@]43C)[C@@H]2C1,62.2% (inactive)
2,CCOC(=O)c1sc(NC(=O)CN2CCC(Cc3ccccc3)CC2)nc1C,98.5% (inactive)
3,COc1ccc(CCCc2c3[n+](cc4c(OC)c(OC)ccc24)CCc2cc4c(cc2-3)OCO4)cc1,1.74% (active)
4,CN(C)Cc1c(-c2ccccc2)[nH]c2ccccc12,103% (inactive)
5,CCOC(=O)c1c(N)c(C#N)cn1-c1cc(OC)c(OC)c(OC)c1,103% (inactive)
6,COc1ccc(-c2nc3c(N)c(CO)c(C)nc3o2)cc1,67.5% (inactive)
7,c1ccc(N2N=C(c3cccc(Nc4ccncc4)c3)CC2c2ccc3c(c2)OCO3)cc1 (centres undefined),15.1% (inactive)
8,Cc1c(-c2nc3ccc(F)cc3c(=O)[nH]2)c2ccccc2n1C,6.2% (active)
9,O=C(Nc1ccc(I)cc1)c1cccc([N+](=O)[O-])c1O,2.17% (active)
10,O=C(c1ccccc1)C1(Br)CCCCC1,90.3% (inactive)
11,CS(=O)(=O)c1ccc(C(=O)N/N=C/c2cccc3ccccc23)cc1,74.2% (inactive)
12,COc1cc(C2N=C(NNc3ccccc3)NC(C)=C2C(C)=O)ccc1O (centres undefined),93.3% (inactive)
13,COc1cc(Nc2nc3ccccc3nc2NS(=O)(=O)c2ccc(NC(=O)c3ccc(C)c(OC)c3)cc2)cc(OC)c1,72.6% (inactive) and -30.3% (active)
14,CCCOC(=O)C1(O)CCCC1,97.1% (inactive)
